Results filed as inconclusive are left out. Values without a mark were called inactive. Activity calls are given as the source filed them. The call rests on the fitted dose curve; in most records, active means well fitted curve in the direction sought with a large enough effect; inconclusive means small, poorly fitted or top-dose-only effect, or another doubt; inactive means no such curve, though single readings can be large; an effect the other way counts as inactive or inconclusive.

21 compounds from PubChem BioAssay (NCATS) can be followed below.

Experiment [1] has as its target Rap guanine nucleotide exchange factor 3 (Homo sapiens) (UniProt O95398). Nature of the experiment: Confirmatory qHTS for antagonist of cAMP-regulated guanine nucleotide exchange factor 3 (EPAC1) (AID 1645880). Further: nearly all actives have a fitted effect of over 55% in size. Further: potency means the concentration at half of the fitted maximal effect. A digest of the protocol: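 Released BODIPY-GDP fluoresces less than Rap1-bound BODIPY-GDP; the signal is followed at 480/540 nm at 5-min intervals over 30 min, after 5 min at room temperature. Reactions contain 100 nM EPAC1, 250 nM RAP1B-BODIPY-GDP and 50 uM GDP; results are normalized to ATA and DMSO.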
For orientation: In qHTS, concentration-response curves come from the screen itself.

Experiment [2] has the same target. In words: Confirmatory qHTS for agonist of cAMP-regulated guanine nucleotide exchange factor 3 (EPAC1) (AID 1645881). Further: nearly all actives have a fitted effect of over 75% in size. Further: potency means the concentration at half of the fitted maximal effect.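 On activation: EPAC1 catalysed release of BODIPY-GDP from Rap1B seen as fluorescence loss; 100% = effect of cAMP agonist control.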
The target of experiment [3] is Rap guanine nucleotide exchange factor 4 (Homo sapiens) (UniProt Q8WZA2). In words: Confirmatory qHTS for agonist of cAMP-regulated guanine nucleotide exchange factor 4 (EPAC2) (AID 1645884).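 Further: nucleotide exchange releases bodipy-GDP from Rap1 and this lowers its fluorescence; nearly all actives have a fitted effect of over 65% in size.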 Further: potency means the concentration at half of the fitted maximal effect. On activation: on the % scale 0 is the no-effect control and ±100 the full control effect.
Experiment [4] has the same target. Nature of the experiment: Confirmatory qHTS for antagonist of cAMP-regulated guanine nucleotide exchange factor 4 (EPAC2) (AID 1645885). Further: nearly all actives have a fitted effect of over 25% in size. Further: potency means the concentration at half of the fitted maximal effect. On activity change, negative = inhibition: on the % scale 0 is the no-effect control and ±100 the full control effect.
The target of experiment [5] is Rap guanine nucleotide exchange factor 3 (Homo sapiens) (UniProt O95398). In words: Counterscreen qHTS for antagonist of cAMP-regulated guanine nucleotide exchange factor 3 (EPAC1) (AID 1645888). Further: % of control where 0% means no effect. A digest of the protocol: (§1)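 Rap1B-BODIPY-GDP 250 nM + GDP 50 uM; cpds 7-pt, final 9.74 nM–152 uM (activator mode) or from 7.32 nM upwards (inhibitor mode); RT; FI 480/540 nm at 5 and 30 min, then ± cAMP, reread.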

For experiment [6] the target is unchanged. Nature of the experiment: Counterscreen qHTS for agonist of cAMP-regulated guanine nucleotide exchange factor 3 (EPAC1) (AID 1645889). Further: nearly all actives have a fitted effect of over 40% in size. Further: potency means the concentration at half of the fitted maximal effect. On activation: % of control where 0% means no effect. A digest of the protocol:
as §1
(Counterscreens check selectivity or assay interference.)

Sequence of Rap guanine nucleotide exchange factor 4 (Homo sapiens) (Q8WZA2 whole entry, looked up): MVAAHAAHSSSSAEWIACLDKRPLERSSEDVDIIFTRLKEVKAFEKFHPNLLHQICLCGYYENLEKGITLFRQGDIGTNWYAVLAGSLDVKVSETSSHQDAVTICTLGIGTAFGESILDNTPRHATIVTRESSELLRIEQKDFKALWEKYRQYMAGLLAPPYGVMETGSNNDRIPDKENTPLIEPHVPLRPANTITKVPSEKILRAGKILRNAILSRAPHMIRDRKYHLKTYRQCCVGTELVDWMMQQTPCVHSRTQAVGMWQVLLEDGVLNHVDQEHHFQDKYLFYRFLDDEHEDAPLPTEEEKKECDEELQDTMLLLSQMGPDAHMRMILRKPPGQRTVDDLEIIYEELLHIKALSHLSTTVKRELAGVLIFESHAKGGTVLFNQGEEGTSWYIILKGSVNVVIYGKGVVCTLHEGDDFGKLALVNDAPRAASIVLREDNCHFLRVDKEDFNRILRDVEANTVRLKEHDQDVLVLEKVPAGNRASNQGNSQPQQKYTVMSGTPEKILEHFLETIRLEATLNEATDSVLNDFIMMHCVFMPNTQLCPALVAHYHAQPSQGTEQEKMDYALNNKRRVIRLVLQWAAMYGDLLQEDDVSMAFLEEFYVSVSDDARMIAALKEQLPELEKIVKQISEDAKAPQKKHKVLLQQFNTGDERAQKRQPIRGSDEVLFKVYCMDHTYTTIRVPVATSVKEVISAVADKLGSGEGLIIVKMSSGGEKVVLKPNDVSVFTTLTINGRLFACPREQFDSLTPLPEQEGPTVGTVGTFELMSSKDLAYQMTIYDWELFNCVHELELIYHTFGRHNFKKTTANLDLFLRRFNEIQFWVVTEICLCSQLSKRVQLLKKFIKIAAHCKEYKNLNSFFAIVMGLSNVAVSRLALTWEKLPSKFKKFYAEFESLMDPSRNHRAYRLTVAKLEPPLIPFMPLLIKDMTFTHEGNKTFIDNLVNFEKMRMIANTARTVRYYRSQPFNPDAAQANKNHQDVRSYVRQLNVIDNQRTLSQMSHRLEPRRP
Sequence of Rap guanine nucleotide exchange factor 3 (Homo sapiens) (O95398 whole entry, looked up): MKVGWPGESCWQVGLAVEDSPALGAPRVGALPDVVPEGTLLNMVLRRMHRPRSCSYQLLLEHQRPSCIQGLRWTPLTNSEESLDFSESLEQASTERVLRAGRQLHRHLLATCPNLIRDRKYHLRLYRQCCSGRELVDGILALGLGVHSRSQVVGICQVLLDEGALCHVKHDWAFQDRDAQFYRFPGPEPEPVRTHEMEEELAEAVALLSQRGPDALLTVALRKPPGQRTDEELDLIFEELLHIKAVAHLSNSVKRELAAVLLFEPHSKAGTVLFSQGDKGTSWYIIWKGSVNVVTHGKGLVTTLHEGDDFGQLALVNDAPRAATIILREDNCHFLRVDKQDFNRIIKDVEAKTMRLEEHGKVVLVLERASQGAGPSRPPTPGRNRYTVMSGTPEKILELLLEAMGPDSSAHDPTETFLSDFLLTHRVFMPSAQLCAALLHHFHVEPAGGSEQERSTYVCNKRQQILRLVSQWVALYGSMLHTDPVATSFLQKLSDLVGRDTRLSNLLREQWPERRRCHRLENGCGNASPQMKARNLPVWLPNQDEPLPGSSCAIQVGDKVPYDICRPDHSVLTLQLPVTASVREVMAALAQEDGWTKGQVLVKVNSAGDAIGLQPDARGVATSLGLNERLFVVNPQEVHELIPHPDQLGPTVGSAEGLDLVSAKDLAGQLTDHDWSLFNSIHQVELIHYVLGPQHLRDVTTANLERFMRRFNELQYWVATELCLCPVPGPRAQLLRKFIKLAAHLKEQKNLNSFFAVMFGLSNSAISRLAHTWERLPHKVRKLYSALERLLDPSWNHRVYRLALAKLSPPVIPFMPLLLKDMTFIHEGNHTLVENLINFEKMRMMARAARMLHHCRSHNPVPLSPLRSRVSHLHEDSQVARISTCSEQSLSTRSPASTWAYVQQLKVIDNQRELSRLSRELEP

Regarding `CC(/C=C1\SC(=S)N(NS(=O)(=O)c2ccccc2)C1=O)=C\c1ccccc1`, the Potency in experiment [1] was 22.4 µM (active). Also, the Potency result in experiment [2] and in experiment [4] was “inactive” throughout. For the same compound, the activation was 7.93% [at 17.1 µM, percent relative to cAMP agonist control] in experiment [3] and 7.68% [at 30.8 µM] in experiment [6]. Also, the activity change, negative = inhibition in experiment [5] is -10.4% [at 30.8 µM].

Turning to `CCOC(=O)c1cnc2ccccc2c1Nc1cccc(OC)c1`, the Potency result in experiment [1], in experiment [2], in experiment [3], in experiment [5] and in experiment [6] was “inactive” in each case. For the same compound, in experiment [4], the outcome is “inactive [at 12.7 µM]”.

Regarding `Cc1ccc(C(CCN(Cc2ccccc2)C(=O)c2ccco2)c2ccco2)cc1` (stereo unspecified), the Potency in experiment [1] was 37.9 µM (active); in experiment [4], 53.6 µM (active). In addition, the Potency result in experiment [2], in experiment [3], in experiment [5] and in experiment [6] was “inactive” throughout.

As for `O=S(=O)(NCc1cn2ccsc2n1)c1cccs1`, the Potency result in experiment [1], in experiment [2] and in experiment [4] was “inactive” throughout. Moreover, the activation in experiment [3] was 0% [at 17.1 µM, percent relative to cAMP agonist control]; in experiment [6], 3.73% [at 30.8 µM]. Also, the activity change, negative = inhibition in experiment [5] is -13.2% [at 30.8 µM].

In the case of `CCCOc1ccccc1Cn1c(=O)oc2ccccc21`, the Potency entry in experiment [1], in experiment [2], in experiment [3], in experiment [5] and in experiment [6] was “inactive” throughout. For the same compound, the Potency in experiment [4] is 9.53 µM (active).

Turning to `CCCc1cc2c(cc1N(C)S(=O)(=O)c1ccccc1)OCO2`, the Potency entry in experiment [1], in experiment [2], in experiment [3], in experiment [4], in experiment [5] and in experiment [6] was “inactive” in each case.

For `CCOC(=O)c1ccc(N2C(=O)c3[nH]nc(-c4ccc(OCC)cc4)c3C2c2cccs2)cc1` (stereo unspecified), the Potency result in experiment [1], in experiment [2], in experiment [3], in experiment [4], in experiment [5] and in experiment [6] was “inactive” in each case.

`CCOC(=O)c1cc2n(c1N)-c1ccccc1C2=O`: the Potency entry in experiment [1] and in experiment [5] was “inactive” in each case. The Potency was 100 µM (active) in experiment [2], 100 µM (active) in experiment [3], 23.9 µM (active) in experiment [4] and 31.6 µM (active) in experiment [6].

Regarding `Cc1ccc(S(=O)(=O)/N=C2/NC(=O)/C(=C/c3ccccc3)S2)cc1`, the Potency in experiment [1] is 42.6 µM (active). Moreover, the Potency result in experiment [2], in experiment [3], in experiment [4], in experiment [5] and in experiment [6] was “inactive” each time.

With `Oc1ccc(NCc2cccs2)cc1`, the Potency entry in experiment [1], in experiment [2] and in experiment [4] was “inactive” throughout. In addition, the activation in experiment [3] is 14.6% [at 17.1 µM, percent relative to cAMP agonist control]; in experiment [6], 21.5% [at 30.8 µM]. In addition, in experiment [5], the activity change, negative = inhibition was 0.945% [at 30.8 µM].

`O=c1c2ccccc2[nH]c(=S)n1-c1cccc(S(=O)(=O)N2CCCC2)c1`: the Potency entry in experiment [1], in experiment [2], in experiment [3], in experiment [4], in experiment [5] and in experiment [6] was “inactive” each time.

In the case of `CCCN(CC(=O)Nc1ccccc1C)C(=O)C1CCN(S(=O)(=O)c2ccccc2C(F)(F)F)CC1`, the Potency result in experiment [1], in experiment [2], in experiment [3], in experiment [4], in experiment [5] and in experiment [6] was “inactive” in each case.

Turning to `O=C(O)CCc1ccc(-c2ccccc2)n1-c1cccc(Br)c1`, the Potency entry in experiment [1], in experiment [2], in experiment [3], in experiment [5] and in experiment [6] was “inactive” each time. Further, in experiment [4], the outcome is “inactive; activator; fitted 0.0054 uM [at 12.7 µM]”.

Regarding `CC1CCc2c(sc(NC(=O)Cc3ccccc3)c2C(=O)Nc2ccc(Cl)cc2)C1` (stereo unspecified), the Potency entry in experiment [1], in experiment [2], in experiment [3], in experiment [4], in experiment [5] and in experiment [6] was “inactive” throughout.

For `Cc1ccc(C(=O)O/N=C(\c2ccccc2)c2cccnc2)cc1`, the Potency result in experiment [1], in experiment [2] and in experiment [4] was “inactive” throughout. Also, the activation in experiment [3] is -3.55% [at 17.1 µM, percent relative to cAMP agonist control]; in experiment [6], 8.08% [at 30.8 µM]. Also, in experiment [5], the activity change, negative = inhibition is 3.07% [at 30.8 µM].

Take `O=C(Cc1ccccc1)O/N=C1\CCCc2ccccc21`: the Potency result in experiment [1], in experiment [2], in experiment [3], in experiment [4], in experiment [5] and in experiment [6] was “inactive” throughout.

On to `CCCS(=O)(=O)N1CCC(C(=O)NCCN2CCCC2)CC1`, for which the Potency entry in experiment [1], in experiment [2] and in experiment [4] was “inactive” in each case. Further, the activation in experiment [3] was 10.1% [at 17.1 µM, percent relative to cAMP agonist control]; in experiment [6] it was 25.6% [at 30.8 µM]. In addition, the activity change, negative = inhibition in experiment [5] is -10.8% [at 30.8 µM].

With `Cc1[nH]c2ccccc2c1C(C[N+](=O)[O-])c1cccs1` (stereo unspecified), the Potency entry in experiment [1], in experiment [2] and in experiment [4] was “inactive” each time. Further, the activation in experiment [3] was 5.2% [at 17.1 µM, percent relative to cAMP agonist control]; in experiment [6] it was 46.2% [at 30.8 µM]. The activity change, negative = inhibition in experiment [5] was -10.6% [at 30.8 µM].

Take `COC(=O)c1sc(-c2ccccc2)cc1NC(C)=O`: the Potency entry in experiment [1], in experiment [2] and in experiment [4] was “inactive” in each case. In addition, the activation in experiment [3] is 3.04% [at 17.1 µM, percent relative to cAMP agonist control]; in experiment [6] it was 9.28% [at 30.8 µM]. Besides, in experiment [5], the activity change, negative = inhibition was 7.63% [at 30.8 µM].

Turning to `NC(=O)c1sc(=S)n2c1[nH]c(=O)c1sccc12`, the Potency in experiment [1] was 16.9 µM (active). Further, the Potency entry in experiment [2], in experiment [3], in experiment [4], in experiment [5] and in experiment [6] was “inactive” throughout.

Take `C=CCn1c(O)c(N=NC(=O)CNC(=O)/C=C/c2ccc(OC)cc2)c2ccccc21`: the Potency result in experiment [1], in experiment [2], in experiment [3], in experiment [4], in experiment [5] and in experiment [6] was “inactive” each time.
